From PubChem BioAssay (NCATS) come the findings set out here.

“And” between values parts separate entries of the source, which are not always exact repeats. Identical values can stand only once. Values without a mark were called inactive. Inconclusive results are not listed. The source made the active and inactive calls. Unless noted, calls follow the shape of the dose curve; as a rule, active = well fitted curve in the direction sought with a large enough effect; inconclusive = small, poorly fitted or top-dose-only effect, or another doubt; inactive = no such curve, though single readings can be large; an effect the other way counts as inactive or inconclusive.

A short description of experiment [1]: qHTS assay for environmental chemicals that activate the Aryl hydrocarbon Receptor (AhR) signaling pathway (AID 651777). Also: nearly all actives have a fitted effect of over 15% in size. Also: potency is read from the fitted curve at half-maximal effect. As to activation: % of control where 0% means no effect. Conditions: 1A2-DRE human hepatoma cells, luciferase, 24 h; activation: stronger effect = higher value. The essentials:
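Concentration–response screening used 1,200 1A2-DRE cells per well, 24 hr compound exposure (37 C, 5% CO2), and One-Glo luminescence as the AhR-driven CYP1A2 reporter signal.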
(Quantitative high-throughput screening tests each substance at several concentrations.)

Experiment [2] has as its target Peroxisome proliferator-activated receptor alpha (Homo sapiens) (UniProt Q07869). The experiment can be described thus: qHTS assay for small molecule agonists of the peroxisome proliferator-activated receptor alpha (PPARalpha) signaling pathway (AID 651778). Also: % of control where 0% means no effect. To be noted: PathHunter PPARalpha complementation, chemiluminescence, 6 h; stronger effect = higher value. The essentials: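 Enzyme-fragment complementation assay in which ligand-bound PPARalpha translocates and forms an active enzyme that generates chemiluminescence. Cells were plated overnight, exposed to compound for 6 hr at 37 C, and then given detection reagent for 60 min at room temperature.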

Experiment [3] deals with Nuclear receptor ROR-gamma (Homo sapiens) (UniProt P51449). The experiment can be described thus: qHTS assay for small molecule antagonists of the retinoid-related orphan receptor gamma (ROR-gamma) signaling pathway (AID 651802). Also: series mostly up to about 92 µM; % is scaled to controls: 0 for no effect and ±100 for the full control effect; nearly all actives have a fitted effect of over 60% in size. In short, it runs like this:
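Antagonism is scored as a fall in luminescence from a RORE-luciferase reporter in CHO cells expressing ROR under a TET-inducible promoter, measured 16hr after doxycycline induction in the presence of compound.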

Experiment [4] can be described thus: qHTS assay for small molecule agonists of the antioxidant response element (ARE) signaling pathway measured by Nrf2-dependant transcriptional activity (AID 720636; active = well fitted curve in the direction sought with a large enough effect in the repeat runs; an effect the other way counts as inactive or inconclusive; also: potency is read from the fitted curve at half-maximal effect;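 as to activation: HepG2 cells with an ARE-driven luciferase reporter; % of control where 0% means no effect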). The essentials: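 Attachment 6 hr at 37 C, then compound versus DMSO vehicle for 16 hr in ARE-luc HepG2 cells (1% dialyzed FBS); luminescence recorded 30 min after ONE-Glo addition at room temperature.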

The nature of experiment [5]: qHTS assay for small molecule antagonists of the retinoid-related orphan receptor gamma (ROR-gamma) signaling pathway - cell viability counter screen (AID 720652; active = well fitted curve in the direction sought with a large enough effect in the repeat runs; an effect the other way counts as inactive or inconclusive;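 also: series mostly up to about 92 µM; compound exposure lasted 16 hr before ATP read; % is scaled to controls: 0 for no effect and ±100 for the full control effect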). The essentials: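 Cytotoxicity is quantified via intracellular ATP (CellTiter-Glo luminescence) in doxycycline-induced CHO ROR response element-luciferase reporter cells treated with compound for 16 hr at 37 C, 5% CO2.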

Experiment [6] is described as follows: qHTS assay for small molecule agonists of the antioxidant response element (ARE) signaling pathway measured by Nrf2-dependant transcriptional activity - cell viability counter screen (AID 720653; active = well fitted curve in the direction sought with a large enough effect in the repeat runs; an effect the other way counts as inactive or inconclusive; also: % is scaled to controls: 0 for no effect and ±100 for the full control effect). Conditions: ARE-bla HepG2 viability, CellTiter-Glo ATP luminescence, 16 h; stronger effect = lower value. The essentials:
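ARE-bla HepG2 cells treated with compounds for 16 h at 37C; this counter screen measures viability as intracellular ATP by CellTiter-Glo luminescence after 30 min at room temperature.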

The target of experiment [7] is Tyrosine-protein kinase Yes (Homo sapiens) (UniProt P07947). The experiment can be described thus: qHTS for small molecule inhibitors of Yes1 kinase: Primary Screen (AID 686947).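 Also: plate controls were DMSO with enzyme for no effect and no-enzyme DMSO wells for full effect; nearly all actives have a fitted effect of over 60% in size.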 The essentials:
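ADP-Glo luminescence readout; final 4 nM Yes1, 0.1 mM ATP, 0.3 mg/mL poly(E4Y), Tris pH 7.5, MgCl2, DTT, Brij-35. 20 min compound preincubation, 60 min reaction at RT. Normalized to DMSO wells with and without enzyme.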

A short description of experiment [8]: qHTS for small molecule inhibitors of Yes1 kinase: Counter Assay (AID 686950).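 Also: no kinase present so only ADP-Glo detection of a fixed ADP amount is tested; luminescence from ADP-Glo reporting ADP in a fixed ATP and ADP mixture; series mostly up to about 77 µM; 0% = DMSO wells with ATP plus ADP and -100% = ATP-only wells without ADP.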 The essentials:
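Enzyme-free detection counter-screen: compounds preincubated 20 min in buffer, then 0.08 mM ATP plus 0.02 mM ADP added for 60 min at room temperature; ADP-Glo luminescence. Buffer 50 mM Tris pH 7.5, 10 mM MgCl2, 150 mM NaCl; normalized to ATP+ADP and ATP-only controls.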

Sequence of Nuclear receptor ROR-gamma (Homo sapiens) (P51449 whole entry, looked up): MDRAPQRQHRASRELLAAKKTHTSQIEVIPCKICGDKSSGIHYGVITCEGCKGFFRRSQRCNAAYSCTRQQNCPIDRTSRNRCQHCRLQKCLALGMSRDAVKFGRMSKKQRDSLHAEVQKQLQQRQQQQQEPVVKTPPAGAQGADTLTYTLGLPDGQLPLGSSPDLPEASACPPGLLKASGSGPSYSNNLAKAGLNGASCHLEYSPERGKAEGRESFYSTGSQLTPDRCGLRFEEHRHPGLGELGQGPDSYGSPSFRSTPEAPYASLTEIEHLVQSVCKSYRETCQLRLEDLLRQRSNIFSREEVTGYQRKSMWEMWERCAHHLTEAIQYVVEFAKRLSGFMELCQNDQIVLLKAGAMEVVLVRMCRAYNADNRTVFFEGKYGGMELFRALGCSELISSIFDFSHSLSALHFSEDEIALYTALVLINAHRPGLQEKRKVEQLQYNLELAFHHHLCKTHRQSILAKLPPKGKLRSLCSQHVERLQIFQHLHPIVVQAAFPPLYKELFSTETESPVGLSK
Sequence of Peroxisome proliferator-activated receptor alpha (Homo sapiens) (Q07869 whole entry, looked up, the tested form may be a part): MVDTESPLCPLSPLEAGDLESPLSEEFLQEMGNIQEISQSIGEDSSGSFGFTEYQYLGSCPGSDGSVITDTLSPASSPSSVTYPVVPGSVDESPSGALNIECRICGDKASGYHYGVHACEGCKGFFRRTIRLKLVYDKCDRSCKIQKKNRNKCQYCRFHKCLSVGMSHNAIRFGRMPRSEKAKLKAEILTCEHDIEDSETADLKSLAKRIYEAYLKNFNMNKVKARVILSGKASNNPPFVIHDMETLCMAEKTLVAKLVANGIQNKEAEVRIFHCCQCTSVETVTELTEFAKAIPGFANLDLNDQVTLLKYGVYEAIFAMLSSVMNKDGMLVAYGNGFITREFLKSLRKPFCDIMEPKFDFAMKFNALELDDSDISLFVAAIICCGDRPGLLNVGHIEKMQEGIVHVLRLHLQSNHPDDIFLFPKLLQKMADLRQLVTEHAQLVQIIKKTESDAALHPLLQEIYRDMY
Sequence of Tyrosine-protein kinase Yes (Homo sapiens) (P07947 whole entry, looked up): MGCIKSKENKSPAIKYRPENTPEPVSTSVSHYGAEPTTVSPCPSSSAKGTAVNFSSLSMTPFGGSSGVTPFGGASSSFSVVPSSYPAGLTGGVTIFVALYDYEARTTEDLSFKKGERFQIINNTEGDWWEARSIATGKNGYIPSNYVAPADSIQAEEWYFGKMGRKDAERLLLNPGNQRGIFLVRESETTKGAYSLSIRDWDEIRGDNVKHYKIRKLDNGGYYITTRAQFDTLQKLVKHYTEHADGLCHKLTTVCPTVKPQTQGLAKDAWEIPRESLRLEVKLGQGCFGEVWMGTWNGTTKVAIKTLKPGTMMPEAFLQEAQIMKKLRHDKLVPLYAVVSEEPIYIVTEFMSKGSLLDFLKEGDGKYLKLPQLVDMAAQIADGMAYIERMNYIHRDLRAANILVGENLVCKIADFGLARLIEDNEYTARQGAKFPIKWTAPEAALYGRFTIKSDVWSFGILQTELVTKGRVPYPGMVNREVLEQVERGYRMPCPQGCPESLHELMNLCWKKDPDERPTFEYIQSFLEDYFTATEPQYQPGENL

Turning to `O=c1n(CC2CO2)c(=O)n(CC2CO2)c(=O)n1CC1CO1` (centres undefined), the activation in experiment [1] is 1.5% and 3.12%. Besides, the max response is -0.847% and -0.241% in experiment [2]; -19.7% and -11.1% in experiment [6]. For the same molecule, the Potency entry in experiment [3] was “inactive”. The Potency in experiment [4] was 59.6 µM (active) and 61.1 µM (active). In experiment [5], the call was inactive.
As to `CCOC(C)OCC`, the activation in experiment [1] was -0.455%. Besides, the max response in experiment [2] was -1.13%; in experiment [6], -4.14%. Moreover, the Potency entry in experiment [3] and in experiment [4] was “inactive” throughout. The molecule was called inactive in experiment [5].
For the molecule `CO/N=C(/C(=O)N[C@@H]1C(=O)N2C(C(=O)O)=C(COC(N)=O)CS[C@H]12)c1ccco1`, in experiment [1], the activation was -0.274%. Also, the max response in experiment [2] is -0.921%; in experiment [6], 4.41%. In addition, the Potency entry in experiment [3] and in experiment [4] was “inactive” each time. Besides, the result in experiment [5] was inactive.
In the case of `Cc1ncc[nH]1`, the activation in experiment [1] is 0.165%. The max response in experiment [2] is -1.93%; in experiment [6], 2.15%. The Potency result in experiment [3] and in experiment [4] was “inactive” throughout. Besides, the outcome in experiment [5] was inactive.
Consider `C/C=C/C=C/C(=O)O`, for which the activation in experiment [1] is 0.214%. The max response in experiment [2] was 0.184%; in experiment [6] it was -1.45%. The Potency result in experiment [3] and in experiment [4] was “inactive” throughout. Besides, the molecule was called inactive in experiment [5].
For `OCC(O)CO`, the activation in experiment [1] was -0.636% and 0.226%. For the same molecule, the max response in experiment [2] was -3.36% and -0.557%; in experiment [6], -6.54% and -5.61%. Also, the Potency result in experiment [3] and in experiment [4] was “inactive” each time. For the same molecule, the molecule was called inactive in experiment [5].
As to `CC[C@H]1OC(=O)[C@H](C)[C@@H](O[C@H]2C[C@@](C)(OC)[C@@H](O)[C@H](C)O2)[C@H](C)[C@@H](O[C@@H]2O[C@H](C)C[C@H](N(C)C)[C@H]2O)[C@](C)(O)C[C@@H](C)CN(C)[C@H](C)[C@@H](O)[C@]1(C)O`, the activation in experiment [1] is 0.789%. For the same molecule, the max response in experiment [2] is -5.78%; in experiment [6] it was -20.4%. The Potency entry in experiment [3] and in experiment [4] was “inactive” each time. In experiment [5], the molecule was called inactive.
In the case of `Nc1nccs1`, the activation in experiment [1] was 1.04%. Moreover, the max response in experiment [2] is -4.35%; in experiment [6], -16.1%. The Potency result in experiment [3] and in experiment [4] was “inactive” each time.
As to `NC(N)=O`, the values for the max response in experiment [2] and in experiment [6] were -1.08% and -1.96%, respectively. Besides, the Potency result in experiment [3] and in experiment [4] was “inactive” throughout. Further, the outcome in experiment [5] was inactive.
`C=CC(C)(O)CC/C=C(\C)CCC=C(C)C` (centres undefined): in experiment [1], the activation was 0.207%. For the same molecule, the figures for the max response in experiment [2] and in experiment [6] were -0.214% and 1.82%, respectively. For the same molecule, in experiment [4], the Potency result is “inactive”.
Turning to `ClC(Cl)Cl`, in experiment [1], the activation is -0.58%. The max response is 0.366% in experiment [2] and -10.5% in experiment [6]. Further, in experiment [4], the Potency result is “inactive”. In addition, the outcome in experiment [5] was inactive.
`O=C(OCc1ccccc1)c1ccc(O)cc1`: the activation in experiment [1] is 0.611%. The values for the max response in experiment [2] and in experiment [6] were -0.0988% and -5.99%, respectively.
`CCCCC(CC)COS(=O)(=O)O` (centres undefined): the activation in experiment [1] was -1.44%. Besides, the max response is -1.27% in experiment [2] and 8.31% in experiment [6]. Also, the Potency entry in experiment [4] is “inactive”.
In the case of `[O-][N+](=Nc1ccccc1)c1ccccc1`, the max response in experiment [2] was 10.8%; in experiment [6], -2.2%. The result in experiment [5] was inactive.
In the case of `C[C@H](CCC(=O)O)[C@H]1CC[C@H]2[C@@H]3CC[C@@H]4C[C@H](O)CC[C@]4(C)[C@H]3C[C@H](O)[C@]12C`, the activation in experiment [1] is -0.635%. Besides, the max response was -0.194% in experiment [2] and -10.6% in experiment [6]. In experiment [4], the Potency entry is “inactive”. In addition, the molecule was classed as inactive in experiment [5].
`Cc1ccc(S(=O)(=O)NCl)cc1`: in experiment [1], the activation is -2.28%. Also, the figures for the max response in experiment [2] and in experiment [6] were -0.128% and -0.456%, respectively. In experiment [4], the Potency result is “inactive”.
The matching figures for `C[Si](C)(C)O[Si](C)(C)C`: 1.01%, -0.124%, -6.75% and “inactive”.
Regarding `CO[C@H]1C[C@@H]2CC[C@@H](C)[C@@](O)(O2)C(=O)C(=O)N2CCCC[C@H]2C(=O)O[C@H]([C@H](C)C[C@@H]2CC[C@@H](OC(=O)C(C)(CO)CO)[C@H](OC)C2)CC(=O)[C@H](C)/C=C(\C)[C@@H](O)[C@@H](OC)C(=O)[C@H](C)C[C@H](C)/C=C/C=C/C=C/1C`, the outcome in experiment [7] and in experiment [8] was inactive.
For the molecule `CC(C)[C@@H]1CC[C@@H](C)C[C@H]1O`, the activation in experiment [1] was -0.378%. For the same molecule, the max response was -1.09% in experiment [2] and 0.622% in experiment [6]. The Potency result in experiment [4] is “inactive”.
Take `Nc1ccc(N=Nc2ccccc2)c(N)n1`: the Potency in experiment [1] is 39.8 µM (active) and 44.7 µM (active). Besides, the max response in experiment [2] was -8.45% and -6.87%; in experiment [6] it was -11.4% and -26.2%. Besides, the Potency result in experiment [3] is “inactive”.
For `CCCCO`, in experiment [1], the activation is -0.013% and -0.728%. The max response in experiment [2] is -5.14% and -4.07%; in experiment [6], -5.18% and -2.26%. The Potency entry in experiment [4] is “inactive”. In addition, the molecule was called inactive in experiment [5].
For the molecule `N[C@@H](Cc1cc(I)c(Oc2ccc(O)c(I)c2)c(I)c1)C(=O)O`, the max response in experiment [2] was -3.23%; in experiment [6] it was -4.18%. In addition, the Potency result in experiment [4] was “inactive”.
Consider `Cc1ccc(S(=O)(=O)O)cc1C`, for which the activation in experiment [1] was -1.47%. Also, the max response is -6.39% in experiment [2] and 12.7% in experiment [6]. Further, the Potency result in experiment [4] was “inactive”. In addition, in experiment [5], the outcome was inactive.
Turning to `C=C1C(CCl)(CCl)C2(Cl)C(Cl)C(Cl)C1(Cl)C2(Cl)Cl` (centres undefined), the activation in experiment [1] was 1.11%. Moreover, in experiment [2], the max response is 19%. In experiment [4], the Potency was 66.8 µM (active).
Regarding `C=C(C)C1CC=C(C)CC1` (centres undefined), the activation in experiment [1] is -2.32% and -0.122%. For the same molecule, the max response in experiment [2] is -1.15% and 0.153%; in experiment [6] it was -0.676% and -5.86%. Also, the Potency entry in experiment [4] was “inactive”.
